Most compounds without a hit are left out; they make up all but 5.6% or so of the library.
ALR inh: inhibitors of human sulfhydryl oxidase ALR; P55789; purified ALR, DTT oxidation, H2O2 HRP-luminol luminescence; inhibition, % (no concentration beside the values); 290,000 compounds, 3.8% hits; AID 485317;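 active = mean replicate inhibition above about 79%, with every replicate also reaching it, limit read from the data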
Target sequence (P55789 whole entry, looked up): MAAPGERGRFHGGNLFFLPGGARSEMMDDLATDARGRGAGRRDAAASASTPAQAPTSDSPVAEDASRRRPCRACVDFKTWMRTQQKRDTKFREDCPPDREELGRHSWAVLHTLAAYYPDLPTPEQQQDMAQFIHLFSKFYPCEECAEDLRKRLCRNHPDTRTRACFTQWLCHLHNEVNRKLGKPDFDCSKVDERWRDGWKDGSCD
PfM18AAP inh: blocks P. falciparum M18 aspartyl aminopeptidase | recombinant PfM18AAP, H-Glu-NHMec fluorogenic cleavage | inhibition, % at 7.35 µM | 290,000 compounds, 1.2% hits | AID 1822;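 active = inhibition above the campaign mean inhibition over all tested compounds plus 3 SD, cut at about 28% in these data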;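 also: 0% = plate median of test compound wells and 100% = 2 mM ZnCl2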
PHOSPHO1 inh: blocks human PHOSPHO1 phosphatase activity | inhibition, % at 13.3 µM | Q8TCT1 | AID 1565 | 290,000 compounds, 1.1% hits | recombinant PHOSPHO1, absorbance phosphatase assay; in the data active = inhibition above about 60%
Target sequence (Q8TCT1 whole entry, looked up): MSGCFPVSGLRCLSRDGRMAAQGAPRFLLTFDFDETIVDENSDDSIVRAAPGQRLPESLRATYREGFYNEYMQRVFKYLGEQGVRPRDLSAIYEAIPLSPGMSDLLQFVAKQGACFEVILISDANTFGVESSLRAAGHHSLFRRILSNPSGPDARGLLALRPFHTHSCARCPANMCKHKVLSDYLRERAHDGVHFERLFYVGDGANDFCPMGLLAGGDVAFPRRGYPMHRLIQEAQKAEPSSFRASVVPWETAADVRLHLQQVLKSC
Cardio protect: modulators protecting cardiomyocytes from myocardial damage | H9c2 cardiomyocytes, H2O2 injury protection, ATPLite, 2 h | protection from H2O2 cell death, % at 20 µM | 360,000 compounds, 0.63% hits;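 active = compounds giving at least 50% protection of heart cells from peroxide-induced death in the single-dose screen, raw or plate-pattern-corrected value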;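 also: 0% = DMSO wells with peroxide and 100% = DMSO wells without peroxide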
PfG6PD inh: PfG6PD (Plasmodium falciparum) enzyme inhibition; inhibition, % at 20 µM; PfGluPho enzyme, NADPH resazurin-diaphorase fluorescence; 350,000 compounds, 0.78% hits; AID 504690;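 active = inhibition reaching at least a set limit at 20 µM in the primary screen, cut at about 59% in these data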;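 also: 0% = DMSO wells with substrate and 100% = DMSO wells lacking glucose-6-phosphate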
Starred values were filed as active, the others as inactive; ? = inconclusive; · = not tested or not shown.

SMILES	ALR inh	PfM18AAP inh	PHOSPHO1 inh	Cardio protect	PfG6PD inh
C/C(=N\NC(=O)c1nnn(-c2nonc2N)c1CSc1ccc(Cl)cc1)c1cccnc1	-7.0	9.6	50.7	25.3	21.1
NC(=O)c1nsc(C(=O)N(Cc2ccco2)C(C(=O)NCc2ccccc2)c2ccc(O)cc2)c1N (stereo unspecified)	-6.0	-3.1	39.2	57.6*	0.5
Nc1ccc2c(c1)COc1ccccc1O2	99.1*	-0.5	13.4	-1.5	-7.1
CCN1C(=O)[C@H]2[C@@H](c3ccc(-c4ccc(C(C)=O)cc4)cc3)N[C@@](C)(C(=O)OC)[C@H]2C1=O	-42.2	·	·	52.4*	-1.1
O=C(c1ccc2snnc2c1)N1CCSCC1	-3.9	2.6	99.0*	0.9	-26.4
CC1(Cc2ccc3c(c2)OCO3)C(=O)Nc2c(Cl)ccc(Cl)c21 (stereo unspecified)	·	·	·	-2.4	·
O=C(Nc1ccccc1)c1sc(Cl)nc1-c1ccccc1	94.2*	1.0	1.9	-3.3	-4.1
CCc1n[nH]c(=S)n1/N=C/c1cc(Br)c(OC)cc1OC	-0.2	8.2	60.3*	1.1	14.7
CC(C(=O)Nc1ccc(O)cc1C(=O)O)N1C(=O)/C(=C\c2cccs2)SC1=S (stereo unspecified)	87.3*	23.5	-11.4	1.7	49.6
Cc1cn([C@H]2C[C@H](O)[C@@H](/C=C/C(=O)NCCc3ccc4c(c3)OCO4)O2)c(=O)[nH]c1=O	·	·	·	1.7	·
O=C(NC(=S)Nc1ccccc1N1CCCC1)c1ccccc1[N+](=O)[O-]	98.0*	0.8	16.2	-7.5	12.9
CC(C)(C)OC(=O)CNC(=O)c1[nH]cnc1C(=O)NC(c1ccccc1)c1ccccc1	·	-5.0	-24.2	59.4*	15.5
COc1ccc(OC)c(Nc2nc(-c3sc(NC(=O)CC(C)C)nc3C)cs2)c1	-37.1	4.4	64.6*	4.9	24.4
Nc1ccccc1Nc1nc2ccccc2[nH]1	99.2*	18.1	8.3	-5.8	-6.0
Brc1ccc(-n2cccc2/C=N/n2cnnc2)cc1	-1.3	31.4*	19.3	2.7	5.4
COc1ccc(/C=N/NC(=O)c2cc[n+]([O-])cc2)cc1O	99.3*	2.7	10.3	-5.1	-14.5
Oc1cc2c(cc1O)C(c1ccccc1)CNCC2 (stereo unspecified)	97.9*	·	·	39.0	46.8
CCOc1ccccc1N(C)C(=O)c1ccc2c(=O)n3c(nc2c1)CCCCC3	-6.0	-5.2	58.3	2.2	4.0
COc1ccccc1C(=O)Nc1ccc2c(c1)nc1n2CCSC1	99.0*	5.3	18.1	-11.5	1.0
O=C(COC(=O)c1cc2ccccc2oc1=O)Nc1ccc(F)cc1F	-5.7	-16.1	10.5	0.6	-13.8
COc1ccccc1C(=O)Nc1ccccc1SC(=O)c1ccccc1OC	-3.4	30.9*	19.7	-14.5	15.5
CC(C)n1c(O)c(N=Nc2ccc(Cl)nn2)c2ccccc21	5.9	0.5	-9.8	65.1*	39.9
CC(C)Nc1nc(NC(C)C)nc(Oc2ccc(/C=N/O)cc2)n1	·	-9.2	·	10.7	15.1
O=C(Nc1nc2ccccc2s1)C1CCN(S(=O)(=O)c2cc([N+](=O)[O-])ccc2Cl)CC1	·	28.5*	39.0	12.1	17.8
COc1cc(/C=N/NC(=O)c2sc3nc(C)cc(C)c3c2N)ccc1O	36.7	9.9	26.8	53.1*	10.5
SMILES	ALR inh	PfM18AAP inh	PHOSPHO1 inh	Cardio protect	PfG6PD inh
O=C(CSc1nnc(-c2cccnc2)o1)Oc1ccccc1	14.6	4.5	21.8	26.9	-1.6
Cc1ccc2nc(SCC(=O)NCc3ccco3)c(C)cc2c1	97.9*	-7.5	32.4	4.1	-21.8
NNC(=O)c1csc(-c2ccc(C(F)(F)F)cc2Cl)n1	93.3*	-0.1	8.3	4.8	-12.6
CCC(C(=O)NCc1ccc(F)cc1)N(Cc1ccco1)C(=O)c1snc(C(N)=O)c1N (stereo unspecified)	-1.0	7.0	-1.5	0.6	-1.5
O=C1COc2ccc(S(=O)(=O)CCC(=O)N3CCN(c4ccccc4)CC3)cc2N1	98.4*	-3.0	32.4	1.6	0.7
COc1ccc(C2c3[nH]c4ccccc4c3C[C@H]3C(=O)N(c4ccccc4C(=O)N4CCC[C@H]4C(=O)O)C(=O)N23)cc1 (stereo partly specified)	98.0*	5.2	13.1	2.1	-0.6
Cc1ccc(CNC(=O)C(Cc2ccccc2)NS(=O)(=O)c2ccc(Br)s2)cc1 (stereo unspecified)	-0.6	-0.8	-5.0	-6.7	8.9
CC(=O)c1cccc(NC(=O)COC(=O)c2n[nH]c3ccccc23)c1	-3.0	7.4	4.5	4.7	-1.6
CCN(CC)C(=O)c1ccc(-c2nnc(Nc3ccc(C(=O)N(C)C)cc3)c3ccccc23)cc1	-0.1	2.6	-2.1	13.0	-1.6
COC(=O)c1[nH]c(C)c(/C(O)=C2\C(=O)C(=O)N(CCN3CCOCC3)C2c2ccco2)c1C (stereo unspecified)	-6.5	8.1	19.1	-1.2	-22.3
O=C(CN1CCN(S(=O)(=O)c2ccc(F)cc2)CC1)Nc1ccc(F)cc1F	25.0	-2.6	27.3	9.7	-5.1
CC1=C(C(=O)N2CCCCCC2)CC(CC(=O)NCCCN(C)C)C(=O)N1Cc1ccccc1 (stereo unspecified)	·	·	·	4.8	·
CCOc1ccc(-n2c(C)c(C(C)=O)c3cc(OC(C)=O)ccc32)cc1	-2.2	4.6	35.7	50.1*	9.6
CCCCc1c(O)nc(SCC(=O)N2CCOCC2)[nH]c1=O	97.6*	-1.4	-3.4	-0.9	1.8
C[C@@H]1CN([C@@H](C)CO)C(=O)c2cc(NC(=O)C3CCCCC3)ccc2O[C@@H](C)CCCCO[C@H]1CN(C)S(=O)(=O)c1ccc(Cl)cc1	·	·	·	1.5	25.5
C#CCN(C(=O)c1cc(COc2cccc(C(F)(F)F)c2)on1)C1CCCCC1	-0.9	3.8	47.6	-6.0	24.7
COCCCn1c(=O)c2ccccc2n(Cc2cc(C(=O)OC)ccc2OC)c1=O	-4.3	-7.7	31.6	4.3	5.2
Nc1ccc(S(=O)(=O)c2ccc(Cl)cc2)cc1	-4.4	-1.8	8.5	19.6	8.7
Cc1ccc(/C=C(\C#N)C(=O)NC(C)c2ccccc2)o1 (stereo unspecified)	-4.1	8.5	36.4	-2.6	7.2
O=C(N1CCC(n2nc(-c3ccccc3)oc2=O)CC1)C1(c2ccc(Cl)cc2)CC1	1.9	2.6	-1.9	-0.9	-0.6
COc1cccc2c1OC1(N3CCOCC3)CCCCC1C2C[N+](=O)[O-] (stereo unspecified)	·	·	·	0.9	9.3
COc1ccc(Cc2ccc(OC)c(N)c2)cc1N	?	-6.3	6.1	-0.3	4.0
COc1cc(/C=C(\C#N)c2ccccn2)cc(OC)c1O	97.8*	13.2	-7.5	-1.3	4.0
O=C(O)c1ccc2c(c1)S(=O)(=O)c1cc(N3CCN(c4cnccn4)CC3)ccc1C2=O	·	·	·	50.2*	23.4
O=C(CCc1nc2ccccc2c(=O)[nH]1)N1CCCc2ccccc21	-9.5	·	·	66.8*	1.6
FC(F)(F)c1cccc(Cc2noc(CN3CCCCC3c3ccccn3)n2)c1 (stereo unspecified)	5.1	2.8	45.5	-4.7	5.6
COc1ccc(N(CC(=O)Nc2ccc(C)c(C)c2)C2=NC3CS(=O)(=O)CC3S2)cc1 (stereo unspecified)	41.6	0.1	22.8	5.3	6.7
O=C1CCCC(O)=C1N=Nc1c(Cl)cc(C(F)(F)F)cc1Cl	1.4	28.3*	47.4	2.5	-2.5
O=C1COc2ccc(-c3csc(NCC4CCCO4)n3)cc2N1 (stereo unspecified)	86.5*	-4.9	35.0	9.3	28.7

Screening results (PubChem BioAssay)
